# Results reported in PubChem BioAssay (NCI).
# About 79,000 compounds went through this panel and 15% of them were active in at least one assay; those are over-represented in the sample as a whole. Unmarked numbers belong to inactive results. Active and inactive are the calls of the source. Rule as the data show it: active = growth inhibition above about 70%; inactive = the rest.
# Key:
# [1] = NCI Yeast Anticancer Drug Screen. Data for the rad52 strain (AID 147);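 also: 0% = growth of vehicle-treated control cultures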; conditions: S. cerevisiae rad52 mutant growth inhibition, stronger effect = higher value
# In short: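 Here a repair-compromised yeast strain receives each compound; its growth is then quantified and normalised to vehicle-only controls.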
# [2] = NCI Yeast Anticancer Drug Screen. Data for the wt1 strain (AID 149);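 also: 0% = growth of vehicle-treated wt1 cultures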; conditions: S. cerevisiae wt1 strain (SPY 50644) growth inhibition, stronger effect = higher value
# In short: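 The wt1 strain was treated with compounds, and growth was compared with vehicle-treated cultures to give inhibition.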
# [3] = NCI Yeast Anticancer Drug Screen. Data for the rad50EPP+ strain (AID 151);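 also: 0% = growth of vehicle-treated control cultures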; conditions: S. cerevisiae rad50 mutant strain, stronger effect = higher value
# In short: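 Read-out is yeast growth inhibition relative to vehicle; cells used were the rad50EPP+ strain.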
# [4] = NCI Yeast Anticancer Drug Screen. Data for the rad50 strain (AID 155);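 also: 0% = growth of vehicle-only cultures of the same strain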; conditions: S. cerevisiae rad50 strain growth inhibition, stronger effect = higher value
# In short: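 Cells are treated with compound, grown, and their growth is then scored against vehicle-only cultures of the same repair-deficient yeast strain.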
# [5] = NCI Yeast Anticancer Drug Screen. Data for the mec2-1 strain (AID 157); conditions: S. cerevisiae mec2-1 strain, stronger effect = higher value
# In short: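 Using mec2-1 yeast: add compound, measure growth, express inhibition versus vehicle-treated cultures.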
# [6] = NCI Yeast Anticancer Drug Screen. Data for the rad14 strain (AID 159);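 also: 0% = growth of vehicle-treated control cultures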; conditions: S. cerevisiae rad14 strain growth inhibition, stronger effect = higher value
# In short: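 Readout: yeast growth inhibition, referenced to vehicle-only cultures. Strain bears a defined alteration in DNA damage repair.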
# [7] = NCI Yeast Anticancer Drug Screen. Data for the CLN2oe strain (AID 163);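 also: 0% = growth of vehicle-only control cultures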; conditions: S. cerevisiae CLN2oe strain, stronger effect = higher value
# In short: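 Whole-cell yeast growth assay. A strain engineered for altered cell-cycle control received compound, and inhibition relative to vehicle-treated cultures was recorded.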
# [8] = NCI Yeast Anticancer Drug Screen. Data for the cln2 rad14 strain (AID 165);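 also: 0% = growth equal to vehicle treated cultures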; conditions: S. cerevisiae cln2 rad14 strain, stronger effect = higher value
# In short: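 Yeast strain cln2 rad14, bearing defects in cell cycle control and DNA repair, serves as the test system; values reflect growth inhibition compared with vehicle.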
# [9] = NCI Yeast Anticancer Drug Screen. Data for the bub3 strain (AID 167); conditions: S. cerevisiae bub3 mutant strain, stronger effect = higher value
# In short: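 Part of a panel of yeast mutants defective in DNA damage repair or cell cycle regulation. Each strain is grown with compound, and inhibition is calculated relative to solvent-treated cultures.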
# [10] = NCI Yeast Anticancer Drug Screen. Data for the wt2 strain (AID 169);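 also: 0% = growth of vehicle-treated yeast cultures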; conditions: S. cerevisiae wt2 strain growth inhibition, stronger effect = higher value
# In short: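 Treated yeast vs. vehicle-treated yeast: growth inhibition determined.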
# [11] = NCI Yeast Anticancer Drug Screen. Data for the mlh1 strain (AID 171);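 also: 0% = growth of vehicle-treated control cultures of the same strain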; conditions: S. cerevisiae mlh1 strain growth inhibition, stronger effect = higher value
# In short: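 A yeast strain with a defined genetic lesion serves as the test organism. Cultures receive compound or vehicle, and growth is measured.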
# [12] = NCI Yeast Anticancer Drug Screen. Data for the sgs1 strain (AID 173);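 also: 0% = growth of vehicle-only control cultures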; conditions: S. cerevisiae sgs1 mutant, stronger effect = higher value
# In short: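 A genetically defined yeast mutant is incubated with the test compound, and its growth is compared to that of the same strain given vehicle.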
# [13] = NCI Yeast Anticancer Drug Screen. Data for the mlh1 rad18 strain (AID 175); conditions: S. cerevisiae mlh1 rad18 strain growth inhibition, stronger effect = higher value
# In short: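 Steps: expose repair-defective yeast to compound; measure growth; express inhibition against vehicle-treated controls.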
# [14] = NCI Yeast Anticancer Drug Screen. Data for the rad18 strain (AID 177); conditions: S. cerevisiae rad18 mutant growth inhibition, stronger effect = higher value
# In short: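 Measured value is growth inhibition of a yeast strain bearing a DNA repair alteration, referenced to vehicle-treated cells.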
# [15] = at 5.0 µM (retest, dose inferred, filed as 0.5)
# [16] = at 50.0 µM (retest, dose inferred, filed as 5.0)
smiles,measurement,setting,value
CC(=O)Nc1ccc(SC(C)=O)cc1,growth inhibition,[1]; at 1.2 µM,0%
same,growth inhibition,[1]; at 3.7 µM,-21%
same,growth inhibition,[1]; at 11.0 µM,-2%
same,growth inhibition,[1]; at 33.0 µM,58%
same,growth inhibition,[1]; at 100.0 µM,86% (active)
same,growth inhibition,[2]; at 1.2 µM,-36%
same,growth inhibition,[2]; at 3.7 µM,-30%
same,growth inhibition,[2]; at 11.0 µM,-18%
same,growth inhibition,[2]; at 33.0 µM,43%
same,growth inhibition,[2]; at 100.0 µM,85% (active)
same,growth inhibition,[3]; at 1.2 µM,-29%
same,growth inhibition,[3]; at 3.7 µM,-22%
same,growth inhibition,[3]; at 11.0 µM,-6%
same,growth inhibition,[3]; at 33.0 µM,-1%
same,growth inhibition,[3]; at 100.0 µM,29%
same,growth inhibition,[4]; at 1.2 µM,-29%
same,growth inhibition,[4]; at 3.7 µM,-4%
same,growth inhibition,[4]; [15],80% (active)
same,growth inhibition,[4]; at 11.0 µM,7%
same,growth inhibition,[4]; at 33.0 µM,59%
same,growth inhibition,[4]; [16],100% (active)
same,growth inhibition,[4]; at 50.0 µM,70.7% (active)
same,growth inhibition,[4]; at 100.0 µM,86% (active)
same,growth inhibition,[5]; at 1.2 µM,-41%
same,growth inhibition,[5]; at 3.7 µM,-45%
same,growth inhibition,[5]; [15],72% (active)
same,growth inhibition,[5]; at 11.0 µM,-9%
same,growth inhibition,[5]; at 33.0 µM,62%
same,growth inhibition,[5]; [16],100% (active)
same,growth inhibition,[5]; at 50.0 µM,56.8%
same,growth inhibition,[5]; at 100.0 µM,86% (active)
same,growth inhibition,[6]; at 1.2 µM,-27%
same,growth inhibition,[6]; at 3.7 µM,-38%
same,growth inhibition,[6]; at 11.0 µM,-5%
same,growth inhibition,[6]; at 33.0 µM,56%
same,growth inhibition,[6]; at 100.0 µM,88% (active)
same,growth inhibition,[7]; at 1.2 µM,-5%
same,growth inhibition,[7]; at 3.7 µM,-17%
same,growth inhibition,[7]; at 11.0 µM,12%
same,growth inhibition,[7]; at 33.0 µM,47%
same,growth inhibition,[7]; at 100.0 µM,85% (active)
same,growth inhibition,[8]; [15],44%
same,growth inhibition,[8]; [16],85% (active)
same,growth inhibition,[8]; at 50.0 µM,66.7%
same,growth inhibition,[9]; at 1.2 µM,-25%
same,growth inhibition,[9]; at 3.7 µM,-6%
same,growth inhibition,[9]; [15],18%
same,growth inhibition,[9]; at 11.0 µM,0%
same,growth inhibition,[9]; at 33.0 µM,63%
same,growth inhibition,[9]; [16],77% (active)
same,growth inhibition,[9]; at 50.0 µM,55.6%
same,growth inhibition,[9]; at 100.0 µM,87% (active)
same,growth inhibition,[10]; at 1.2 µM,-22%
same,growth inhibition,[10]; at 3.7 µM,-23%
same,growth inhibition,[10]; at 11.0 µM,-10%
same,growth inhibition,[10]; at 33.0 µM,54%
same,growth inhibition,[10]; at 100.0 µM,88% (active)
same,growth inhibition,[11]; at 1.2 µM,-25%
same,growth inhibition,[11]; at 3.7 µM,-26%
same,growth inhibition,[11]; at 11.0 µM,6%
same,growth inhibition,[11]; at 33.0 µM,54%
same,growth inhibition,[11]; at 100.0 µM,86% (active)
same,growth inhibition,[12]; at 1.2 µM,-30%
same,growth inhibition,[12]; at 3.7 µM,-9%
same,growth inhibition,[12]; at 11.0 µM,10%
same,growth inhibition,[12]; at 33.0 µM,65%
same,growth inhibition,[12]; at 100.0 µM,88% (active)
same,growth inhibition,[13]; [15],60%
same,growth inhibition,[13]; [16],100% (active)
same,growth inhibition,[13]; at 50.0 µM,72.3% (active)
same,growth inhibition,[14]; at 1.2 µM,-28%
same,growth inhibition,[14]; at 3.7 µM,-10%
same,growth inhibition,[14]; at 11.0 µM,-4%
same,growth inhibition,[14]; at 33.0 µM,52%
same,growth inhibition,[14]; at 100.0 µM,84% (active)
